Structures are written as SMILES. Records with an inconclusive call do not appear. Active and inactive are the calls of the source. Unless noted, the call rests on the fitted dose curve; in most records, active means well fitted curve in the direction sought with a large enough effect in the repeat runs; inconclusive means weak or mixed curves; inactive means no such curve, though single readings can be large; an effect the other way counts as inactive or inconclusive.

Here are results for 24 molecules from PubChem BioAssay (Tox21).

Assay [1] can be described thus: qHTS assay to identify small molecule agonists of the vitamin D receptor (VDR) signaling pathway - cell viability counter screen (AID 743224). Further: nearly all actives have a fitted effect of over 50% in size. Further: potency means the concentration at half of the fitted maximal effect. The method in brief: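 Viability is measured in the same wells as the VDR-bla reporter assay: after 16 h compound treatment and 2 h substrate loading, CellTiter-Glo is added and luminescence read 30 min later.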
Assay [2] is described as follows: qHTS assay to identify small molecule antagonists of the vitamin D receptor (VDR) signaling pathway - cell viability counter screen (AID 743225). Further: nearly all actives have a fitted effect of over 50% in size. Further: potency means the concentration at half of the fitted maximal effect. The method in brief: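 Same-well multiplex: following 16 h treatment of HEK 293T cells carrying a UAS-driven beta-lactamase reporter with compound and agonist (3 nM final), and a 2 h FRET substrate step, CellTiter-Glo was added and luminescence read after 30 min.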

A short description of assay [3]: qHTS assay to identify small molecule agonists of the endoplasmic reticulum stress response signaling pathway (AID 1159516; active means well fitted activation curve with a large enough effect in the signal ratio in the repeat runs, not every such curve was filed as active; the % refers to the signal ratio; further: potency means the concentration at half of the fitted maximal effect). The method in brief:
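Tox21 10K library screened in quantitative HTS format on ESRE-bla HeLa cells, a beta-lactamase reporter under ER stress response element control; 5 hr treatment, FRET read.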
(In general: Quantitative high-throughput screening tests each substance at several concentrations.)

The nature of assay [4]: qHTS assay to identify small molecule agonists of the endoplasmic reticulum stress response signaling pathway - cell viability counter screen (AID 1159517; calls by dose curve; further: series mostly up to about 61 µM; nearly all actives have a fitted effect of over 50% in size). In a few lines:
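Luminescence readout: CellTiter-Glo, 30 min RT, same wells as the ESRE-bla reporter read. HeLa ESRE-bla, 1,500 cells/well, o/n 37 C; cpd 5 hr 37 C/5% CO2.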

The nature of assay [5]: qHTS assay to identify small molecule antagonists of the retinoid-related orphan receptor gamma (ROR-gamma) signaling pathway - cell viability counter screen (AID 1159520). Further: nearly all actives have a fitted effect of over 50% in size. Further: potency means the concentration at half of the fitted maximal effect. In a few lines: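 Tet-on ROR gamma CHO cells (1,000/well) were plated 4 hr, given compounds in DMSO for 2 hr at 37 C, then induced with 1 uM final doxycycline for 16 hr. Viability was read as ATP by CellTiter-Glo luminescence after 30 min.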

For assay [6], the target named is Nuclear receptor ROR-gamma (Homo sapiens) (UniProt P51449). Briefly: qHTS assay to identify small molecule antagonists of the retinoid-related orphan receptor gamma (ROR-gamma) signaling pathway (AID 1159521; further: nearly all actives have a fitted effect of over 50% in size; further: potency means the concentration at half of the fitted maximal effect). The method in brief:
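Inducible-expression reporter assay: doxycycline (1 uM final) switched on RORγ in CHO cells bearing a ROR response element-luciferase construct, with test compounds present from 2 h beforehand. Decreased luminescence after 16 h defined antagonist activity.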

A short description of assay [7]: qHTS assay to identify small molecule agonists of the AP-1 signaling pathway - cell viability counter screen (AID 1159525; calls by dose curve; further: nearly all actives have a fitted effect of over 55% in size). The method in brief:
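ME-180 AP-1-bla, 2500 cells/well, Opti-MEM + 0.5% dialyzed FBS; overnight 37 °C; cpd 15-pt titration, 5 h 37 °C; CellTiter-Glo 30 min RT; luminescence read; normalised to TOAB and DMSO controls.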

Assay [8] in a line: qHTS assay to identify small molecule agonists of the AP-1 signaling pathway (AID 1159526; calls by dose curve; further: potency means the concentration at half of the fitted maximal effect).
Assay [9] in a line: qHTS assay to identify small molecule agonists of the RXR signaling pathway - cell viability counter screen (AID 1159529). Further: nearly all actives have a fitted effect of over 50% in size. Further: potency means the concentration at half of the fitted maximal effect. In a few lines: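 Counter screen: CellTiter-Glo luminescence. Cells: RXR-alpha-UAS-bla HEK 293T. Medium: 2% charcoal-stripped FBS. Treatment: 16 h, 37 C. Reagent incubation: 30 min, RT.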
Assay [10] has as its target Retinoic acid receptor RXR-alpha (Homo sapiens) (UniProt P19793). The assay can be described thus: qHTS assay to identify small molecule agonists of the RXR signaling pathway (AID 1159527; calls by dose curve; further: nearly all actives have a fitted effect of over 35% in size). The method in brief: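 Compounds in DMSO were added to RXR-alpha-UAS-bla HEK 293T cells kept in 2% charcoal-stripped serum, and incubated 16 hr at 37 C with 5% CO2. Reporter signal came from a 2 hr B/G FRET substrate step.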

Chain of Retinoic acid receptor RXR-alpha (Homo sapiens) (P19793 whole entry, looked up): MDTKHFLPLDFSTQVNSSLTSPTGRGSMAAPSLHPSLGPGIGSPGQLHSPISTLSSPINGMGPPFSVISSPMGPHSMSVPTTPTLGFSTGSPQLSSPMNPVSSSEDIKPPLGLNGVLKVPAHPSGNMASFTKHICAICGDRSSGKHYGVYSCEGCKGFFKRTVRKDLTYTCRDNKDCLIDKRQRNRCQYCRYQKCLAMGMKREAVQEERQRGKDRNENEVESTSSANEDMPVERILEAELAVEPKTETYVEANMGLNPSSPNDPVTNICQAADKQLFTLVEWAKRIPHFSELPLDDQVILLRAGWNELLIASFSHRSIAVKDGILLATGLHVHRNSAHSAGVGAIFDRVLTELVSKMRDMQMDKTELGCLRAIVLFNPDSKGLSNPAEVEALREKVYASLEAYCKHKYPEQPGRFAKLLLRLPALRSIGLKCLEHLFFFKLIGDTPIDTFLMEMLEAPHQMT

As to `COc1cccc(CCc2ccccc2OCC(CN(C)C)OC(=O)CCC(=O)O)c1` (centres undefined), the Potency result in assay [1], in assay [2], in assay [3], in assay [4], in assay [5] and in [7] was “inactive” throughout. Besides, the Potency result in assay [8] and in [9] was “inactive” throughout. Also, in assay [6], the Potency is 7.5 µM (active).

In the case of `C/C=C/C=N/NC(=O)c1ccncc1`, the Potency entry in assay [2], in assay [3], in [4], in assay [5], in assay [6] and in assay [7] was “inactive” in each case. Further, in assay [9], the Potency entry was “inactive”.

`CC1CCCCN1CCCOC(=O)c1ccc(OC2CCCCC2)cc1` (centres undefined): the Potency entry in [1], in assay [3], in [4], in [5] and in assay [7] was “inactive” in each case. For the same molecule, the Potency in assay [6] was 11.9 µM (active).

Take `CCN(CC)CCSC(=O)C(c1ccccc1)c1ccccc1`: the Potency result in assay [1], in assay [2], in [3], in assay [4], in assay [5] and in [6] was “inactive” in each case. The Potency entry in [7] and in assay [9] was “inactive” each time.

For the molecule `CC1(C)C(=O)N(Br)C(=O)N1Br`, the Potency result in [1], in [2], in [3], in assay [4], in [5] and in assay [6] was “inactive” in each case. The Potency entry in assay [7], in [8] and in assay [9] was “inactive” in each case.

On to `CCCCCCCCCCCC(=O)N(CC)CC`, for which the Potency result in assay [1], in [2], in assay [3], in assay [4], in assay [5] and in assay [6] was “inactive” each time. The Potency entry in assay [7] and in assay [9] was “inactive” each time.

With `CCCCCCCC/C=C\CCCCCCCC(=O)NCc1ccc(O)c(OC)c1`, the values for the Potency in assay [1] and in assay [2] were 33.5 µM (active) and 21.3 µM (active), respectively. Besides, the Potency result in assay [3], in assay [4], in assay [5], in [6], in assay [7] and in [9] was “inactive” throughout.

Regarding `O=C1NCCN1CCN1CCC(c2cn(-c3ccc(F)cc3)c3ccc(Cl)cc23)CC1`, the Potency in assay [1] is 11.9 µM (active); in assay [2], 16.9 µM (active); in assay [6], 26.6 µM (active); in [9], 21.3 µM (active). Besides, the Potency entry in [3], in assay [4] and in assay [5] was “inactive” in each case.

With `Cc1ccc(CCn2c3c(c4cc(Cl)ccc42)CN(C)CC3)cn1`, the Potency entry in assay [1], in assay [2], in [3], in [4], in assay [5] and in assay [6] was “inactive” in each case. In addition, the Potency result in assay [7] and in assay [8] was “inactive” in each case. The Potency in assay [9] is 16.9 µM (active).

Turning to `ClC/C=C\CCl`, the Potency entry in [1], in assay [2], in assay [3], in [4], in assay [5] and in assay [7] was “inactive” in each case. Further, the Potency entry in assay [8], in assay [10] and in assay [9] was “inactive” in each case.

For the molecule `Cc1cn[nH]c1`, the Potency result in [1], in assay [2], in assay [3], in [4], in [5] and in assay [7] was “inactive” each time. The Potency result in [8], in assay [10] and in assay [9] was “inactive” in each case.

On to `CN(C)CCCN1c2ccccc2Sc2ccc(C(F)(F)F)cc21`, for which the Potency entry in assay [3], in assay [4], in [5] and in assay [7] was “inactive” each time. Besides, the Potency in assay [8] was 16.9 µM (active).

Take `O=C(O)CCCCCCC(=O)O`: the Potency result in assay [1], in assay [2], in assay [3], in [4], in [5] and in assay [6] was “inactive” each time. The Potency result in assay [7], in [8] and in assay [9] was “inactive” each time.

As for `CCCCCCCC/C=C/CCCOC(C)=O`, the Potency result in [2], in [3], in assay [4], in assay [5], in assay [6] and in assay [7] was “inactive” each time. The Potency result in assay [8] and in assay [9] was “inactive” in each case.

For the molecule `O=C(O)Cc1ccc(OCCNC[C@H](O)c2ccccc2)cc1`, the Potency entry in [2], in assay [3], in assay [4], in [5], in assay [6] and in assay [7] was “inactive” each time. Moreover, the Potency result in [9] is “inactive”.

For `O=C1Nc2ccc(Cl)cc2[C@@](C#CC2CC2)(C(F)(F)F)O1`, the Potency entry in assay [1], in assay [3], in assay [4] and in assay [6] was “inactive” each time. Also, in assay [5], the Potency was 29.8 µM (active).

Consider `CN(C)c1ccc(N=Nc2ccccc2C(=O)O)cc1`, for which the Potency result in [1], in assay [2], in [3] and in [4] was “inactive” throughout. Also, the Potency was 13.7 µM (active) in assay [5] and 12.2 µM (active) in assay [6].

On to `CCCCNc1c(C(=O)OCC)c(C)nc2c1cnn2CC`, for which the Potency result in assay [1], in assay [2], in assay [3], in [4], in assay [5] and in assay [6] was “inactive” in each case. Moreover, the Potency entry in assay [7], in assay [8] and in [9] was “inactive” in each case.

Turning to `C=CC(C)(CCC=C(C)C)OC(=O)/C=C/c1ccccc1` (centres undefined), the Potency in assay [1] was 38.9 µM (active). In addition, the Potency result in assay [3], in [4], in [5], in assay [6] and in assay [7] was “inactive” each time.

For the molecule `NCCCC(O)(P(=O)(O)O)P(=O)(O)O`, the Potency entry in assay [1], in [2], in assay [3], in [4], in [5] and in assay [7] was “inactive” in each case. In addition, the Potency entry in assay [8], in [10] and in [9] was “inactive” in each case.

With `CCC(C)(C)c1cc(O)c(C(C)(C)CC)cc1O`, the Potency result in assay [2], in [4], in assay [7], in assay [8] and in assay [10] was “inactive” throughout. Also, the Potency in assay [3] is 3.89 µM (active); in assay [5], 24.3 µM (active); in assay [6], 24.3 µM (active).

Take `CC(=O)Oc1ccc(C2(c3ccc(OC(C)=O)cc3)Oc3ccccc3NC2=O)cc1`: the Potency entry in [1], in assay [2], in [3], in [4], in assay [5] and in [8] was “inactive” throughout. In assay [9], the Potency entry is “inactive”. Besides, in assay [6], the Potency was 26.6 µM (active).

As for `COC(=O)CC(C)CCC=C(C)C` (centres undefined), the Potency result in [1], in [2], in assay [3], in [4], in [5] and in [6] was “inactive” in each case. For the same molecule, the Potency result in [7] and in [9] was “inactive” in each case.

As for `CC(C(O)c1ccccc1)N(C)CCOC(c1ccccc1)c1ccccc1` (centres undefined), the Potency entry in assay [3] and in assay [4] was “inactive” throughout.
